Test results: PubChem BioAssay
Activity calls are given as the source filed them.

Experiments:
[1] = system: PRMT1 (protein arginine N-methyltransferase 1); assay: small molecules binding arginine methyltransferase PRMT1 – biochemical, small-molecule microarray, 635 nm fluorescence, primary screen (AID 1088); details: higher = more signal;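 note: binding of Prmt1 protein to compounds spotted on small-molecule microarray slides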
[2] = growth effects on S. cerevisiae YJM789 – YJM789 clinical isolate, OD600, 24 h, basal, primary screen (AID 1089); details: higher = more signal, called active from +8 up or from −8 down;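 note: growth of clinical yeast isolate S. cerevisiae YJM 789 seeded 1000 cells per well; test concentration not given here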
[3] = S. pombe growth modifiers, basal conditions – strain 972, OD600, 24 h, no modulator, primary screen (AID 1090);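 note: basal condition with compound alone and no growth modifier present; test concentration not given here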; details: S. pombe 972 growth, higher = more signal, called active from +8 up or from −8 down
[4] = budding yeast growth modifiers under rapamycin – strain BY4716, OD600, 96 h, primary screen (AID 1091); note: test concentration not given here; details: S. cerevisiae BY4716 + rapamycin, higher = more signal, called active from +8 up or from −8 down
[5] = molecular target: Torsin-1A-interacting protein 2 (Homo sapiens) (UniProt Q8NFQ8); assay: small molecules binding lysate-expressed LULL1 – cell lysate, human LULL1 lysate, 635/667 nm fluorescence, primary screen (AID 1092); details: small-molecule microarray, hLULL1 lysate binding, 635 nm fluorescence; higher = more signal;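 note: probe is lysate of COS7 cells overexpressing human LULL1; score merges per-feature 667 nm fluorescence with signal-to-noise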
Torsin-1A-interacting protein 2 (Homo sapiens), sequence (Q8NFQ8 whole entry, looked up): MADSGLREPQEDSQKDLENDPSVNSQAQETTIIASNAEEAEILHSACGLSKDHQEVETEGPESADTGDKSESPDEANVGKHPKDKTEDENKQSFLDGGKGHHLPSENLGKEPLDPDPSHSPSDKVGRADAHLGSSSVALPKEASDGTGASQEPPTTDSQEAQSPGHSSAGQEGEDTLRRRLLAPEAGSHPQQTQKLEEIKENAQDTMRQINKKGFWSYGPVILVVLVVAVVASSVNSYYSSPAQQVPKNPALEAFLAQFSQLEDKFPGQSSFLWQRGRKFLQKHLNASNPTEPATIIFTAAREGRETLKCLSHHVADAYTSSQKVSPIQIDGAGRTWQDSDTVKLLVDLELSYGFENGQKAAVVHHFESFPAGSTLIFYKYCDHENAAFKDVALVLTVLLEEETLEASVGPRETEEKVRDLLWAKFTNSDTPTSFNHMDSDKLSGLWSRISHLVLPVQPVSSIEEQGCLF

[6] = optical density change of DRC41 E. coli – strain DRC41, OD650, 24 h, E. coli filamentation project, primary screen (AID 1093);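 note: MC1000 strain lacking acrAB efflux and sulA so SOS filamentation is blocked; test concentration not given here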; details: E. coli DRC41 growth, higher = more signal, called active from +8 up or from −8 down
[7] = probe aLefty2 binding to arrayed compounds – biochemical, biotinylated probe, 635/667 nm fluorescence, primary screen (AID 1094); details: small-molecule microarray, higher = more signal;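 note: score merges spot fluorescence near 667 nm with spot signal-to-noise ratio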
[8] = system: Noggin (protein binding on small-molecule microarray); assay: small molecules binding Noggin protein – biochemical, 635/667 nm fluorescence, primary screen (AID 1095); details: 635 nm fluorescence, higher = more signal;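 note: score merges 667 nm feature fluorescence with signal to noise over triplicate slides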
[9] = molecular target: Neurogenic locus notch homolog protein 3 (Homo sapiens) (UniProt Q9UM47); assay: small molecules binding NOTCH3 protein – biochemical, 635/667 nm fluorescence, primary screen (AID 1096); details: small-molecule microarray, 635 nm fluorescence, higher = more signal
Neurogenic locus notch homolog protein 3 (Homo sapiens), sequence (Q9UM47 whole entry, looked up): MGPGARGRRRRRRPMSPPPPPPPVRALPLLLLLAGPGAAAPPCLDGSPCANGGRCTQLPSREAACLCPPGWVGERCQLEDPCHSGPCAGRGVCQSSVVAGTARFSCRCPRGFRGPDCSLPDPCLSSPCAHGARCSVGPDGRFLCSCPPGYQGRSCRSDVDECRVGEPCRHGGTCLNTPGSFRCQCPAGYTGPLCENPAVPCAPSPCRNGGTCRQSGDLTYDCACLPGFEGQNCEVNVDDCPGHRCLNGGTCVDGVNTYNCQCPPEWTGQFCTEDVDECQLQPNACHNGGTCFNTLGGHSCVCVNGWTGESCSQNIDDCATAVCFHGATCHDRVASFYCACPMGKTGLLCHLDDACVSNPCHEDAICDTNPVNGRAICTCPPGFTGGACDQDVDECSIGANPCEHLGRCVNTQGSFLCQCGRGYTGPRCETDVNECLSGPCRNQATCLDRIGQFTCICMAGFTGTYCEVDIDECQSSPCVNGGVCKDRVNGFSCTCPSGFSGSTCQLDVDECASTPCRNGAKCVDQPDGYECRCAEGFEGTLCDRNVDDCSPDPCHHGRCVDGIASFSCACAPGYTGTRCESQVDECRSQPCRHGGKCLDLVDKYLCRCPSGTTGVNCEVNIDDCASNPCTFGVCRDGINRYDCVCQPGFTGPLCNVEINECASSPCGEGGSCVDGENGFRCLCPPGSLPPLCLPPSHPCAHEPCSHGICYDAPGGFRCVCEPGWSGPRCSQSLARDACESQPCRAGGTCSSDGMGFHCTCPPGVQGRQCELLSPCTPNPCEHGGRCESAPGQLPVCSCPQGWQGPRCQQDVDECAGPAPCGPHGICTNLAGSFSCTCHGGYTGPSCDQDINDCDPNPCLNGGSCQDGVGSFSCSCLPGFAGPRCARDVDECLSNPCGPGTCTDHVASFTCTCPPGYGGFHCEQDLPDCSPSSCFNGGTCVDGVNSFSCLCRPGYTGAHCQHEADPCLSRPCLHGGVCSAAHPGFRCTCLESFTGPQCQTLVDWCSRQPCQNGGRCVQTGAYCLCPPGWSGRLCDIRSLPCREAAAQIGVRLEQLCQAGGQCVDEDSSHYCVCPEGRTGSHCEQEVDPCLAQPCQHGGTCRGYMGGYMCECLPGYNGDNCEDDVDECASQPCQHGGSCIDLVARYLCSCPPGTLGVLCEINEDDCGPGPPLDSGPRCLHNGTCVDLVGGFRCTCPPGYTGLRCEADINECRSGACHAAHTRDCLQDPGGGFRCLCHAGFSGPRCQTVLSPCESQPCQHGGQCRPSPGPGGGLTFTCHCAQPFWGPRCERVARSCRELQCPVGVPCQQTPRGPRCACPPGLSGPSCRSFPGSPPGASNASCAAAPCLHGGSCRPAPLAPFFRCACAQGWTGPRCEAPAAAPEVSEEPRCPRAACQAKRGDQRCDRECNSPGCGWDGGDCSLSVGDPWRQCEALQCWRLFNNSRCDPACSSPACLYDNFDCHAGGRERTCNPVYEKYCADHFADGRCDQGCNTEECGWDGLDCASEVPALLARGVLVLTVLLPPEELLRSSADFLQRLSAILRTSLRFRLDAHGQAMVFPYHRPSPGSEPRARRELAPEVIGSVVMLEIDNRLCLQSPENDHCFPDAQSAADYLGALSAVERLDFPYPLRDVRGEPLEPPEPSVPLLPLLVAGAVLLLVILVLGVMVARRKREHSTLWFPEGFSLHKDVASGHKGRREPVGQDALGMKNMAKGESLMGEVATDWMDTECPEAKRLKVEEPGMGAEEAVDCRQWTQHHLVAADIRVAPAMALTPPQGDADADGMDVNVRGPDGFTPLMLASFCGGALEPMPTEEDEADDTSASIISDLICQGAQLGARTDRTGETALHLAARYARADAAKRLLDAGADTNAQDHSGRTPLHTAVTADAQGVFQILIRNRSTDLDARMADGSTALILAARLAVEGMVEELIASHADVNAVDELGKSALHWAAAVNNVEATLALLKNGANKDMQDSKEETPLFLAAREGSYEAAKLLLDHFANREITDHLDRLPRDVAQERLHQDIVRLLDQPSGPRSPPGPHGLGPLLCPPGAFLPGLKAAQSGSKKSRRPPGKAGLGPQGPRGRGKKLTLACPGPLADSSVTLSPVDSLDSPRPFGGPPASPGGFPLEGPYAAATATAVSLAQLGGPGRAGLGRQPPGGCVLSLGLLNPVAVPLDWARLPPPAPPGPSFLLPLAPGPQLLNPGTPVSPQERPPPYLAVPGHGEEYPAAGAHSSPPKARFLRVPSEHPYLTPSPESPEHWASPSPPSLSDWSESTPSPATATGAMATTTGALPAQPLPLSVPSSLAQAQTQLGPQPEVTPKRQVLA

[10] = probe aEGFR binding to arrayed compounds – biochemical, biotinylated probe, 635/667 nm fluorescence, primary screen (AID 1097); details: small-molecule microarray, higher = more signal;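 note: probe is a biotinylated anti-EGFR antibody binding compounds printed on slides; score combines fluorescence near 667 nm and signal to noise of each spot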

Row | Compound | composite z-score [1] | z-score [2] | z-score [3] | z-score [4] | composite z-score [5] | z-score [6] | composite z-score [7] | composite z-score [8] | composite z-score [9] | composite z-score [10]
1 | Cc1ccc(C2CC=C(C(=O)O)CN2S(=O)(=O)c2ccc(C)cc2)cc1 (stereo not given) | 0.732 | 0.0388 (inactive) | 1.02 (inactive) | 0.856 (inactive) | 2.49 | -1.16 (inactive) | 0.0527 | 0.153 | 0.984 | -0.071
2 | CO[C@H]1O[C@H](CO)[C@@H](OC(=O)Nc2ccc3c(c2)OCO3)[C@H](OC(=O)Nc2ccccc2-c2ccccc2)[C@@H]1OC(=O)Nc1ccccc1-c1ccccc1 | 1.54 | 2.12 (inactive) | 1.8 (inactive) | 0.91 (inactive) | 3.27 | 0.39 (inactive) | 0.0427 | 0.943 | 1.07 | -0.0179
3 | COC(=O)C1(C)C=C2C(=C(c3ccccc3)C(=O)C2C)CN1 (stereo not given) | -0.722 | -0.269 (inactive) | 0.14 (inactive) | 0.654 (inactive) | 0.517 | -0.269 (inactive) | 0.498 | -1.44 | -0.904 | 0.0003
4 | C[C@@H]1C=CCC(=O)OC[C@H](C)C(=O)OC[C@H]2O[C@H]1C=C[C@H]2O | 0.047 | 1.1 (inactive) | -2.02 (inactive) | 0.614 (inactive) | 0.429 | 0.0861 (inactive) | -0.18 | 1.31 | 0.272 | -0.0039
5 | Cc1cc(C)c(-c2cc([C@H](C)ON=C3[C@H]4CCn5c(=O)n(-c6ccccc6)c(=O)n5[C@H]4[C@H](O)[C@@H]4O[C@H]34)on2)c(C)c1 | 0.432 | 0.566 (inactive) | -1.84 (inactive) | 0.0884 (inactive) | 1.83 | 0.771 (inactive) | -0.133 | 0.627 | 0.766 | -0.0978
6 | CC(C)CON=C1[C@H]2CCn3c(=O)n(-c4ccccc4)c(=O)n3[C@H]2[C@H](O)[C@@H]2O[C@H]12 | -0.317 | -0.476 (inactive) | 0.0606 (inactive) | -0.369 (inactive) | -0.381 | 0.343 (inactive) | -0.149 | 0.302 | 0.837 | -0.228
7 | CC(C)[C@@H](OCc1ccccc1)[C@H](C)C=NOC[C@@H](C)[C@H](OCc1ccccc1)C(C)C | 0.341 | 0.0268 (inactive) | 0.893 (inactive) | 0.338 (inactive) | -0.218 | 0.413 (inactive) | -0.0862 | 0.367 | 0.421 | -0.0234
8 | CCc1cccc(NC(=O)O[C@H]2[C@H](OC(=O)Nc3ccc4c(c3)OCO4)[C@@H](OC(=O)Nc3ccc4c(c3)OCO4)[C@@H](OC)O[C@@H]2CO)c1 | 1.54 | 1.41 (inactive) | 1.5 (inactive) | -2.13 (inactive) | 3.59 | 1.47 (inactive) | 0.166 | 1.22 | 1.08 | -0.0488
9 | COC(=O)[C@@H]1CC[C@H](C)[C@@H](c2ccc(C)cc2)N1C(=O)c1ccc(C=NOC[C@@H](O)COCc2ccco2)cc1 | -2.07 | -1.45 (inactive) | 0.165 (inactive) | -0.71 (inactive) | -1.69 | 1.47 (inactive) | 0.0179 | -1.01 | -3.12 | -0.0868
10 | O=C(CS)NCCCCCNC(=O)[C@@H]1C[C@@H]2C(=O)N[C@@H](Cc3ccccc3)C(=O)N2[C@@H]1c1ccc(O)cc1 | 1.47 | 0.176 (inactive) | -0.321 (inactive) | 0.858 (inactive) | 3.06 | 1.28 (inactive) | -0.0687 | -0.306 | 0.373 | -0.104
11 | CO[C@@H]1COC(=O)CC=C[C@@H](C)[C@@H]2C=C[C@H](O)[C@@H](COC(=O)CCC[C@H]1C)O2 | 1.43 | -0.199 (inactive) | 0.498 (inactive) | -0.181 (inactive) | -1.78 | 0.206 (inactive) | -0.075 | 1.65 | -0.076 | -0.15
12 | CC(C)(C)OC(=O)CC[C@]1(C(=O)NCc2ccccc2)N=C(c2ccc(OCCCO)cc2)O[C@H]1c1ccccc1 | 1.55 | -0.105 (inactive) | 0.851 (inactive) | 1.64 (inactive) | 3.71 | 0.0596 (inactive) | -0.0354 | 0.798 | 0.97 | -0.123
13 | COc1ccc(OC[C@H]2Cc3c(-c4ccccc4)nc4c(c3CO2)CN(CCOc2ccccc2)CC4)cc1 | 1.53 | -0.721 (inactive) | -2.44 (inactive) | -0.42 (inactive) | 1.32 | 0.258 (inactive) | 0.0534 | 0.476 | 1.1 | 0.03
14 | C=C(CCCC)C(=O)CC[C@@H](OC(C)=O)c1cccc(OCCO)c1 | 0.468 | -24.3 (active) | -20.6 (active) | -3.92 (inactive) | 0.0116 | -0.139 (inactive) | -0.193 | 1.54 | 0.165 | -0.192
15 | COC(=O)C1=CCC(c2cccc(Cl)c2)O1 (stereo not given) | 0.0357 | -1.6 (inactive) | -1.54 (inactive) | 4.34 (inactive) | 1.82 | -0.215 (inactive) | -0.043 | -0.485 | -0.223 | -0.106
16 | COC(=O)CC=C[C@H](C)[C@H](CO)NS(=O)(=O)c1ccc(C)cc1 | 0.562 | -0.0524 (inactive) | -0.256 (inactive) | -0.142 (inactive) | 0.368 | -0.518 (inactive) | -0.243 | 0.504 | 0.506 | -0.0953
17 | CC(CCC(=O)OC[C@H]1O[C@H](C#Cc2ccccc2)C=C[C@@H]1Oc1ccc(C)cc1)=NO[C@@H](C)c1cn([C@H](CO)Cc2ccccc2)nn1 | 0.668 | 0.846 (inactive) | 0.21 (inactive) | 12.2 (active) | 0.373 | -0.434 (inactive) | -0.145 | 0.237 | 0.281 | -0.0461
18 | CC(C)[C@H](NC(=O)OC(C)(C)C)[C@@H](O)CC(=O)OC(C)(C)C | -1.84 | -0.0351 (inactive) | -0.379 (inactive) | 0.596 (inactive) | -1.63 | -0.809 (inactive) | -0.22 | -0.531 | -0.904 | -0.29
19 | CCOC(=O)C1=CCC(c2cc3ccccc3[nH]2)NC1 (stereo not given) | 0.37 | -1.36 (inactive) | -2.39 (inactive) | 1.42 (inactive) | 2.45 | -0.0849 (inactive) | 0.389 | -0.465 | 0.335 | -0.0065
20 | C=CCNC(=O)[C@H]1[C@@H]2C(=O)O[C@@H](c3ccccc3)[C@@H](c3ccccc3)N2[C@@H](c2ccc(O)cc2)[C@]12C(=O)N(C(=O)OCCOC)c1ccc(C#CC3=CCCCC3)cc12 | 1.54 | 0.576 (inactive) | 0.111 (inactive) | 1.12 (inactive) | 3.14 | 0.111 (inactive) | 0.862 | 1.78 | 1 | -0.21
21 | C=CCC(OC(C)=O)[C@@H]1[C@@H](N(Cc2cc3ccccc3o2)C(=O)Cc2ccc(F)cc2)c2cc(OCCCO)ccc2N1C(=O)Cc1ccc(OC)cc1 (stereo not given in full) | -1.46 | -1.54 (inactive) | -0.644 (inactive) | -0.624 (inactive) | -0.362 | -0.824 (inactive) | -0.198 | -0.0439 | -1.37 | -0.131
22 | CCOC(=O)[C@H](Cc1ccccc1)NC(=O)CCC1CC(OC(=O)NCc2ccc3c(c2)OCO3)CC2(CCCC(COC(=O)NCC(c3ccccc3)c3ccccc3)O2)O1 (stereo not given in full) | 1.16 | 0.668 (inactive) | 0.9 (inactive) | 0.687 (inactive) | 2.34 | 0.454 (inactive) | -0.0485 | 0.955 | 1.06 | -0.157
23 | O=C1CCCC2OC12C(O)CCc1ccccc1 (stereo not given) | -0.071 | 0.238 (inactive) | 0.211 (inactive) | 0.164 (inactive) | -0.0258 | 0.454 (inactive) | -0.215 | 0.373 | 0.0248 | 0.395
24 | COCCOC(=O)N1C(=O)[C@@]2(c3cc(C#CCNC(N)=O)ccc31)[C@H](c1ccc(O)cc1)N1[C@H](c3ccccc3)[C@H](c3ccccc3)OC(=O)[C@H]1[C@@H]2C(=O)N1CCCCCCC1 | 1.55 | 1.2 (inactive) | 0.159 (inactive) | 1.27 (inactive) | 0.859 | 0.576 (inactive) | 0.354 | 1.28 | 1.08 | 0.0396
25 | COC(=O)[C@@H]1N=C(c2ccc(OCCCO)cc2)O[C@@H]1c1ccccc1N=[N+]=[N-] | 1.5 | -2.6 (inactive) | -7.5 (inactive) | -1.15 (inactive) | 3.01 | 1.2 (inactive) | 0.19 | -0.179 | 0.487 | -0.027
26 | CCCCc1nc2c(c3c1C[C@H](C)OC3)CN(CCC(C)C)CC2 | 1.49 | -0.147 (inactive) | -1.52 (inactive) | -1.07 (inactive) | 2 | 0.567 (inactive) | -0.114 | 0.582 | 1.11 | -0.0627
27 | CC(C)NC(=O)[C@@H]1c2ccccc2C(=O)N(CC23CC4CC(CC(C4)C2)C3)[C@H]1c1ccc(CO)cc1 | 1.57 | -1.44 (inactive) | -1.81 (inactive) | -0.241 (inactive) | 2.68 | 1.43 (inactive) | -0.143 | 0.701 | 1.04 | 0.0633
28 | O=C1[C@H]2[C@H]3[C@H](O)[C@H](O)CC(=NOCc4ccccc4)[C@H]3CC[C@H]2C(=O)N1c1cccc(Oc2ccccc2)c1 | 1.48 | -0.0026 (inactive) | 0.019 (inactive) | -1.12 (inactive) | 2.41 | 0.211 (inactive) | -0.0654 | 0.729 | 0.824 | 0.0801
